Source: PubChem BioAssay (EPA / NIEHS)
The source made the active and inactive calls. Rule for the calls: active = hit-call score of the fitted dose curve at least 0.9, where 1 is the maximum; inactive = score below 0.9.

Legend:
[1] = ATG_CRE_CIS: Attagene CIS-FACTORIAL HepG2 Assay for human cAMP Responsive Element (CRE) binding protein 3 (AID 2282926); conditions: HepG2 CRE cis-reporter, Attagene multiplexed mRNA; actives raise or lower the signal
Summary of the method: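 Transfected HepG2 were treated for 24 hours, then RNA was extracted and reporter cDNA amplified with sequence-specific primers. Labelled fragments were separated by capillary electrophoresis, and the CRE signal was fitted bidirectionally with DMSO as baseline.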

[2] = biological target: CCAAT/enhancer-binding protein beta (Homo sapiens) (UniProt P17676); experiment: ATG_C_EBP_CIS: Attagene CIS-FACTORIAL HepG2 Assay for human CCAAT/Enhancer Binding Protein (C/EBP) beta (AID 2282927); conditions: HepG2 Attagene cis-factorial transcription factor reporter; actives raise or lower the signal
Summary of the method: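 HepG2, transient MRTU transfection, 24 h treatment. RT-PCR plus CE fluorescence; DMSO negative control, bidirectional fit.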

[3] = ATG_AP_1_CIS: Attagene CIS-FACTORIAL HepG2 Assay for human Activator Protein 1 (AP-1) (AID 2282931); conditions: HepG2 Attagene cis-factorial AP-1 reporter mRNA; actives raise or lower the signal
Summary of the method: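 Endogenous transcription-factor activity in human HepG2 liver cells is read through a cis-promoter reporter transcript, sampled 24 h after dosing. Detection uses RT-PCR with capillary electrophoresis; values come from bidirectional fitting relative to DMSO.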

[4] = ATG_AP_2_CIS: Attagene CIS-FACTORIAL HepG2 Assay for human Activator Protein 2 (AP-2) (AID 2282932); conditions: HepG2 AP-2 cis-reporter, Attagene transcription factor profiling; actives raise or lower the signal
Summary of the method: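 HepG2 cells transiently transfected with cis-element reporter units and exposed for 24 h. Reporter mRNA measured by RT-PCR, FAM labelling, HpaI digestion and capillary electrophoresis. Changes in either direction fitted relative to DMSO.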

[5] = ATG_BRE_CIS: Attagene CIS-FACTORIAL HepG2 Assay for human Bone Morphogenetic Protein (BMP) Response Element (BRE) (AID 2282933); conditions: HepG2 BMP response element reporter, Attagene transcription factor profiling; actives raise or lower the signal
Summary of the method: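 Transient MRTU transfection of human HepG2 liver cells; 24 h compound treatment; total RNA isolated, reverse-transcribed, PCR-amplified, 6-FAM labelled, HpaI-cut, capillary electrophoresis. DMSO = negative control/baseline, bidirectional fit.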

[6] = ATG_E_Box_CIS: Attagene CIS-FACTORIAL HepG2 Assay for human Enhancer Box (E-box) (AID 2282936); conditions: HepG2 E-box cis-reporter transcription, actives raise or lower the signal
Summary of the method: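 HepG2 cells transiently transfected with multiplexed cis-element reporter units, dosed 24 h; reporter mRNA quantified by RT-PCR, 6-FAM labelling, HpaI digestion and capillary electrophoresis. E-box (USF1) signal fitted bidirectionally vs DMSO.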

[7] = ATG_M_61_CIS: Attagene CIS-FACTORIAL HepG2 Assay for M61 Transcription Factor (Internal Marker) (AID 2282937); conditions: HepG2 Attagene CIS-FACTORIAL M61 internal marker reporter; actives raise or lower the signal
Summary of the method: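 Cells were transfected with reporter units under cis-regulatory promoters, treated with chemicals for 24 h, then lysed for RNA. Reporter transcripts were quantified by RT-PCR and capillary electrophoresis, and activity was fitted bidirectionally against DMSO.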

[8] = ATG_EGR_CIS: Attagene CIS-FACTORIAL HepG2 Assay for human Early Growth Response 1 (EGR1) (AID 2282938); conditions: HepG2 Attagene CIS-FACTORIAL EGR reporter mRNA; actives raise or lower the signal
Summary of the method: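 Endogenous TF activity in HepG2 liver cells was gauged through cis-promoter reporter constructs transiently transfected. After 24 h dosing, reporter mRNA was quantified by RT-PCR and capillary electrophoresis, and curves fitted in both directions versus DMSO.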

[9] = ATG_Ets_CIS: Attagene CIS-FACTORIAL HepG2 Assay for human Erythroblast Transformation Specific (ETS) (AID 2282941); conditions: HepG2 ETS cis-reporter transcription, actives raise or lower the signal
Summary of the method: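 After transient cis-reporter transfection, HepG2 cells receive test chemical for 24 h. Reporter mRNA levels, measured by RT-PCR and capillary electrophoresis fluorescence, are analysed bidirectionally relative to the DMSO baseline.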

[10] = ATG_FoxO_CIS: Attagene CIS-FACTORIAL HepG2 Assay for human Forkhead box O (FoxO) (AID 2282943); conditions: HepG2 Attagene cis-reporter, FoxO element, mRNA; actives raise or lower the signal
Summary of the method: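 Transfected HepG2 reporter cells exposed to test chemical for 24 h; reporter RNA measured by reverse transcription, PCR and fluorescent capillary electrophoresis; curves fitted for increases and decreases against DMSO.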

[11] = ATG_GATA_CIS: Attagene CIS-FACTORIAL HepG2 Assay for human GATA Binding Protein (AID 2282944); conditions: HepG2 GATA cis-element reporter, Attagene multiplex mRNA; actives raise or lower the signal
Summary of the method: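 Transient MRTU transfection, HepG2, 24 h compound exposure. Total RNA → oligo(dT) RT → PCR → 6-FAM primer extension → HpaI cut → CE. Bidirectional fit vs DMSO.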

[12] = ATG_M_32_CIS: Attagene CIS-FACTORIAL HepG2 Assay for M32 Transcription Factor (Internal Marker) (AID 2282949); conditions: HepG2 Attagene cis-factorial M32 reporter, mRNA; actives raise or lower the signal;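 note: background control marker of the multiplexed CIS panel rather than a real target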
Summary of the method: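 Fluorescent capillary electrophoresis peaks of HpaI-digested, FAM-labelled RT-PCR reporter products give the signal. Source: transiently transfected human liver HepG2 cells, 24 h after chemical dosing; bidirectional fitting against DMSO.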

[13] = ATG_M_06_CIS: Attagene CIS-FACTORIAL HepG2 Assay for M06 Transcription Factor (Internal Marker) (AID 2282950); conditions: HepG2 Attagene CIS-FACTORIAL M06 internal marker reporter; actives raise or lower the signal
Summary of the method: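 Read-out is fluorescence of labelled reporter cDNA fragments resolved by capillary electrophoresis after RT-PCR. Cells: HepG2 carrying transfected cis-promoter reporter units, treated 24 h. Gain or loss of signal fitted relative to DMSO.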

[14] = ATG_MRE_CIS: Attagene CIS-FACTORIAL HepG2 Assay for human Metal Responsive Element (MRE) (AID 2282954); conditions: HepG2 MRE cis-reporter transcription, Attagene multiplex; actives raise or lower the signal
Summary of the method: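 HepG2 cells transiently transfected with cis-element-driven reporter units; mRNA measured 24 h after dosing. Reporter transcripts quantified by RT-PCR, FAM labelling, HpaI digestion and capillary electrophoresis; bidirectional fit versus DMSO.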

[15] = biological target: Paired box protein Pax-6 (Homo sapiens) (UniProt P26367); experiment: ATG_Pax6_CIS: Attagene CIS-FACTORIAL HepG2 Assay for human Paired Box 6 (PAX6) (AID 2282956); conditions: HepG2 CIS-FACTORIAL PAX6 reporter transcription, RNA readout; actives raise or lower the signal
Summary of the method: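 After twenty-four hours of chemical exposure, transfected HepG2 cells are harvested for RNA. Cis-promoter reporter transcripts are amplified, fluorescently labelled and sized by capillary electrophoresis, with gain and loss of signal scored against DMSO.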

[16] = ATG_PXRE_CIS: Attagene CIS-FACTORIAL HepG2 Assay for human Pregnane X Receptor Element (PXRE) (AID 2282957); conditions: HepG2 Attagene CIS-FACTORIAL PXRE reporter, mRNA; actives raise or lower the signal
Summary of the method: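 Multiplexed cis-reporter assay in transiently transfected human HepG2 cells; 24 h chemical exposure. Reporter transcripts quantified by RT-PCR with fluorescent labeling and capillary electrophoresis.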

[17] = biological target: Transcription factor Sp1 (Homo sapiens) (UniProt P08047); experiment: ATG_Sp1_CIS: Attagene CIS-FACTORIAL HepG2 Assay for human Specificity Protein 1 (Sp1) (AID 2282961); conditions: HepG2 Sp1 cis-reporter transcription, actives raise or lower the signal
Summary of the method: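 Endogenous Sp1 activity was gauged in human liver HepG2 cells bearing transfected reporter units under a cis-regulating promoter. After 24 h dosing, reporter mRNA was quantified by RT-PCR with capillary electrophoresis, and activity fitted bidirectionally versus DMSO.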

[18] = ATG_SREBP_CIS: Attagene CIS-FACTORIAL HepG2 Assay for human Sterol Regulatory Element Binding (SREBP) (AID 2282962); conditions: HepG2 Attagene cis-factorial SREBP reporter, mRNA; actives raise or lower the signal
Summary of the method: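 Twenty-four hours after chemical dosing of transfected HepG2 cultures, reporter RNA was converted to cDNA, amplified, end-labelled with 6-FAM and resolved by capillary electrophoresis. Responses were fitted relative to DMSO.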

[19] = biological target: Signal transducer and activator of transcription 3 (Homo sapiens) (UniProt P40763); experiment: ATG_STAT3_CIS: Attagene CIS-FACTORIAL HepG2 Assay for human Signal Transducer and Activator of Transcription 3 (STAT3) (AID 2282963); conditions: HepG2, Attagene cis-factorial STAT3 reporter transcription; actives raise or lower the signal
Summary of the method: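 HepG2 cells transiently transfected with multiple cis-element-driven reporter units report endogenous transcription factor activity. After 24 h compound exposure, reporter mRNA is measured by RT-PCR, 6-FAM labelling, HpaI digestion and capillary electrophoresis. Fitted bidirectionally versus DMSO.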

[20] = ATG_TAL_CIS: Attagene CIS-FACTORIAL HepG2 Assay for human TAL Basal Promoter (AID 2282966); conditions: HepG2 Attagene cis-factorial TAL promoter reporter; actives raise or lower the signal;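 note: background control endpoint measuring basal TAL promoter reporter mRNA not a specific factor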
Summary of the method: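 Steps: transfect HepG2 with multiple reporter transcription units; dose 24 h; isolate RNA, reverse-transcribe, PCR-amplify, label with 6-FAM, digest with HpaI; resolve by capillary electrophoresis. Bidirectional fitting against DMSO baseline.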

Measured: AC50

Transcription factor Sp1 (Homo sapiens), sequence (P08047 whole entry, looked up): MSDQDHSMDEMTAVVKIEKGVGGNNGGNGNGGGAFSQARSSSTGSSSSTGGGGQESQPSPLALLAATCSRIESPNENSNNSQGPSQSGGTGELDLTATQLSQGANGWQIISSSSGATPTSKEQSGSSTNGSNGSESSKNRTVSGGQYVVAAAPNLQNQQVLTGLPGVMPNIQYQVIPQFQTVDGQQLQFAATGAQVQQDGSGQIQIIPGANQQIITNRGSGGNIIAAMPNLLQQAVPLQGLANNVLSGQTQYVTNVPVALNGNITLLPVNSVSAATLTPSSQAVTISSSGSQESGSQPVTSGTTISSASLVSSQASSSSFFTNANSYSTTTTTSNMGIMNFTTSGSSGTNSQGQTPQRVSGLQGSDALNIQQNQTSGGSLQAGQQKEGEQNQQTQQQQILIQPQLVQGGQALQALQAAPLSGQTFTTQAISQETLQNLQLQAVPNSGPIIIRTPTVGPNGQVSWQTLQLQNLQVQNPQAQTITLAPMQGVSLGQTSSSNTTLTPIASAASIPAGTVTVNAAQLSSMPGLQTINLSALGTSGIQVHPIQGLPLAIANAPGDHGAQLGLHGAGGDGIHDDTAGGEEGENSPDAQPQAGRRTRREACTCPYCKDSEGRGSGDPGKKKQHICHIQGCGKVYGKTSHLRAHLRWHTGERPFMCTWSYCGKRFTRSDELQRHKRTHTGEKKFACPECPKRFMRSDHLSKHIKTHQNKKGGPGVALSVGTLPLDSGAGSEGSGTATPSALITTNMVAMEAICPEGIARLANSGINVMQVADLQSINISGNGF
CCAAT/enhancer-binding protein beta (Homo sapiens), sequence (P17676 whole entry, looked up): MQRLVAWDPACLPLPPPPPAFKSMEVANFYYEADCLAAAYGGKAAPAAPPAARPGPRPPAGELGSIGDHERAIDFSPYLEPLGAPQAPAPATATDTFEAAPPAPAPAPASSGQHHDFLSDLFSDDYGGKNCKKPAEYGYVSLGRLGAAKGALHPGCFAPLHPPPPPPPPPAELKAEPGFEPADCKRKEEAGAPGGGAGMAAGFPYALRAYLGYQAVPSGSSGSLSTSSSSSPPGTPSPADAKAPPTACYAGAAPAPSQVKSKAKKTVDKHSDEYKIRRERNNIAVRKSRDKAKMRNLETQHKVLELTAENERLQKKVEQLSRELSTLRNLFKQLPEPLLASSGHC
Signal transducer and activator of transcription 3 (Homo sapiens), sequence (P40763 whole entry, looked up): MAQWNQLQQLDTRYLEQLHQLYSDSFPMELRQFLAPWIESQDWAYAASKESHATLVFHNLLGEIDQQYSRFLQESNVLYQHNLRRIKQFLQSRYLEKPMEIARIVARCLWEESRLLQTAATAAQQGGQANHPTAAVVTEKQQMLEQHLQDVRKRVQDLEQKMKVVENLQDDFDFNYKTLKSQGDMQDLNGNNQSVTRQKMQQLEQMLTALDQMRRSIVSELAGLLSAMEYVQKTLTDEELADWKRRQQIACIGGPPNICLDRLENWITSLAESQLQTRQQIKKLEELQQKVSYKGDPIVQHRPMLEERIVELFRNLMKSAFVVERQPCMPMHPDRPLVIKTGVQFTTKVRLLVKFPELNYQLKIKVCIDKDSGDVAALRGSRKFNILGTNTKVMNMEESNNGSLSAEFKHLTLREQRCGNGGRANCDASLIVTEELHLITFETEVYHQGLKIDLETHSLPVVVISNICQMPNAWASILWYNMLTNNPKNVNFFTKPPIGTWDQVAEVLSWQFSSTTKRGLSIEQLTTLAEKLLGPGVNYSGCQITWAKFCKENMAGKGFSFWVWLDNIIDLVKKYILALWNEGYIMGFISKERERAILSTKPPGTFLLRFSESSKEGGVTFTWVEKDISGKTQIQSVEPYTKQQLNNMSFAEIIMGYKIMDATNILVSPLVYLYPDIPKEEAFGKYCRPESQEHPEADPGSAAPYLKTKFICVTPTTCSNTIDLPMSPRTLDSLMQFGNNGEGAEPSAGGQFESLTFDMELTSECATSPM
Paired box protein Pax-6 (Homo sapiens), sequence (P26367 whole entry, looked up): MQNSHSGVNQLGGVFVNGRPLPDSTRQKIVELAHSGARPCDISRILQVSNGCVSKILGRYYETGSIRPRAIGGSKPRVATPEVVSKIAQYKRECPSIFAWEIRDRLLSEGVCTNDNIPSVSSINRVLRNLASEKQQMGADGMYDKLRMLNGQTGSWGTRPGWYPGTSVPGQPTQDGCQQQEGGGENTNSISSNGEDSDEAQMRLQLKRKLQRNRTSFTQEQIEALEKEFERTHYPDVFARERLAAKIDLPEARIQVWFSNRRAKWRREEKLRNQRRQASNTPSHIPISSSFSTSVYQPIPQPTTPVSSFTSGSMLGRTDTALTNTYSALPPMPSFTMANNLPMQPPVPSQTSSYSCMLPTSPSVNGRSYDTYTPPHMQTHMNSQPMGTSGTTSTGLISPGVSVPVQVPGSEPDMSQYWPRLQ

CC/C=C\CCO
active: [16] 29.3 µM
inactive: all other assays above

CCC(C)(CCC(C)C)C(=O)O (stereo not given)
inactive: all assays above

OCCN(CCO)c1cccc(Cl)c1
active: [16] 52.4 µM
inactive: all other assays above

Cc1cccnc1
active: [2] 100 µM | [3] 58 µM | [5] 167 µM | [9] 165 µM
inactive: all other assays above

CCCC[N+]1(C)CCCC1
inactive: all assays above

OCCc1ccccn1
inactive: all assays above

Clc1ccccn1
inactive: all assays above

CCCc1c(OCCCCc2nn[nH]n2)ccc(C(C)=O)c1O
active: [5] 180 µM | [14] 128 µM | [16] 27.4 µM | [18] 37.4 µM
inactive: all other assays above

CC1=C(CC(=O)O)c2cc(F)ccc2/C1=C\c1ccc(S(C)=O)cc1 (stereo not given)
active: [6] 43.4 µM | [16] 5.37 µM
inactive: all other assays above

Cc1cc(C)c(S(=O)(=O)O)cc1N=Nc1cc(S(=O)(=O)O)c2ccccc2c1O
inactive: all assays above

CCO[Si](CCCN)(OCC)OCC
active: [16] 100 µM
inactive: all other assays above

COCCCN
inactive: all assays above

CC1(C)S[C@@H]2[C@H](NC(=O)[C@H](N)c3ccccc3)C(=O)N2[C@H]1C(=O)O
inactive: all assays above

CC/C=C\CCCCCO
active: [16] 78.4 µM
inactive: all other assays above

CCCCCCCCCCC1CO1 (stereo not given)
active: [3] 164 µM | [14] 152 µM | [16] 27 µM | [17] 154 µM | [18] 100 µM
inactive: all other assays above
